TLR4 MyD88 comp – inhibitors of TLR4-MyD88 association in cells, primary screen, cell-based, HeLa CL3-4, BLA complementation, FRET ratio; HeLa CL3-4 TLR4/MyD88 BLA complementation; inhibition, % at 8.4 µM; 200,000 compounds, 0.18% hits; in the data active = inhibition above about 25%;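 note: 0% = vehicle and 100% = reference inhibitor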
TLR9-MyD88 inh – inhibitors of TLR9-MyD88 association in cells, primary screen, cell-based, CHO, BLA complementation, fluorescence; CCF4 FRET ratio; AID 504734, 2011; inhibition, % at 4.98 µM; 340,000 compounds, 0.21% hits; Toll-like receptor 9 (Homo sapiens) + Myeloid differentiation primary response protein …;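 active = inhibition above the mean over all tested compounds plus 3 SD, cut at about 21% in these data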;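 note: 0% = DMSO only wells and 100% = clavulanate BLA inhibitor control wells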
Myeloid diff 2 – induction of myeloid progenitor differentiation, primary screen, cell-based, flow cytometry, MLPCN library. AID 624256, 2012. ER-HoxA9 myeloid progenitors, lysozyme-GFP differentiation. 360,000 compounds, 1% hits. calls only at 10 µM;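 active = normalized GFP-positive differentiation at or above the plate's own cutoff, the solvent-only control mean plus 3 SD; inconclusive = no clear call, values can overlap the other calls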;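 note: cells exposed to compound for four days before flow analysis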
ABCB6 inh MLPCN – ABCB6 transporter inhibitors, primary screen, K562-ABCB6 cells, flow cytometry, MLPCN library | K562-ABCB6 porphyrin accumulation, 1 h; active compounds read low | fluorescence ratio to DMSO, % at 10 µM | 360,000 compounds, 0.19% hits | AID 602162, 2011;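 active = fluorescence ratio to DMSO below 75%, the collection mean minus 3 SD; inconclusive = too few cells collected in the well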;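 note: signal is porphyrin accumulated inside mitochondria; 100% equals median channel fluorescence of DMSO control wells; lower ratio means ABCB6 inhibition with less porphyrin fluorescence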
NOD2 RIPK2 PPI – NOD2-RIPK2 binding disruptors in cells, primary screen, fluorescence, CHO cells, BLA complementation; Receptor-interacting serine/threonine-protein kinase 2 (Homo sapiens), O43353; CCF4 ratio; inhibition, % at 4.98 µM; 360,000 compounds, 0.38% hits; AID 624267, 2012; in the data active = inhibition above about 21%;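 note: 0% = vehicle only and 100% = reference blocker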
NOD2-RIPK2 conf – NOD2-RIPK2 binding disruptors, retest, confirmation, fluorescence, CHO cells, BLA complementation, triplicate; shares compounds with NOD2 RIPK2 PPI; CCF4 FRET; inhibition, % at 4.98 µM; 1,200 compounds, 70% hits;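 active = mean inhibition across replicates above a set limit taken from the earlier primary screen, cut at about 21% in these data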;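 note: 0% = DMSO-only wells and the high end = clavulanate BLA-blocked wells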
BLA counter – counter-screen for NOD2-RIPK2 interaction inhibitors: BLA reporter; inhibition, % at 4.98 µM; AID 624371; 1,200 compounds, 57% hits; shares compounds with NOD2 RIPK2 PPI; CHO BLA reporter, CCF4 FRET ratio, counterscreen;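 active = mean inhibition above the low-control mean inhibition plus three low-control SD, cut at about 11% in these data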;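 note: 0% = DMSO only wells and 100% = clavulanate high control wells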
* = called active by the depositor. Rows were chosen to be rich in hits. Some 1.7% of all compounds tested hit in one or more screens of this group.

Results for CC1CCCN(C2(O)C(=O)Nc3ccc(Cl)cc32)C1 (centres undefined) ?
TLR9-MyD88 inh: -1.2; Myeloid diff 2: inactive; ABCB6 inh MLPCN: 102.0; NOD2 RIPK2 PPI: -2.4

Results for CCC(=O)Oc1ccc2c(c1)O/C(=C\c1ccco1)C2=O ?
Myeloid diff 2: inactive; ABCB6 inh MLPCN: 148.0; NOD2 RIPK2 PPI: 44.4*; NOD2-RIPK2 conf: 56.0*; BLA counter: 60.8*

Results for COc1cc(/C=C/[N+](=O)[O-])ccc1OC(=O)/C=C/c1ccc(F)cc1 ?
TLR9-MyD88 inh: 1.5; Myeloid diff 2: inactive; ABCB6 inh MLPCN: 103.0; NOD2 RIPK2 PPI: 37.7*; NOD2-RIPK2 conf: 56.3*; BLA counter: -2.4

How did COCCN(CCOC)Cc1c(O)ccc2c1O/C(=C\c1ccco1)C2=O do in these assays?
TLR9-MyD88 inh: 11.7; Myeloid diff 2: inactive; ABCB6 inh MLPCN: 102.0; NOD2 RIPK2 PPI: 23.3*; NOD2-RIPK2 conf: 42.5*; BLA counter: 45.9*

Results for Cc1ccc(S(=O)(=O)NCc2cccnc2)cc1C(=O)N1CCCC1 ?
TLR9-MyD88 inh: 3.7; Myeloid diff 2: inactive; ABCB6 inh MLPCN: 101.0; NOD2 RIPK2 PPI: -2.5

What do the screens show for `ClC(Cl)(c1nnnn1-c1ccccc1)c1nnnn1-c1ccccc1`?
TLR4 MyD88 comp: -1.2; TLR9-MyD88 inh: 12.3; Myeloid diff 2: inconclusive; ABCB6 inh MLPCN: 78.0; NOD2 RIPK2 PPI: 42.3*; NOD2-RIPK2 conf: 42.2*; BLA counter: 7.0

Results for CN(CC(=O)Nc1ccc(F)c(F)c1F)C(=O)CCc1nc2sc3c(c2c(=O)[nH]1)CCCC3 ?
TLR9-MyD88 inh: -6.9; Myeloid diff 2: inactive; ABCB6 inh MLPCN: 105.0; NOD2 RIPK2 PPI: -0.1

How did CCCNC(=O)c1ccc(COc2cccc3ccccc23)o1 do in these assays?
TLR9-MyD88 inh: -0.8; Myeloid diff 2: inactive; ABCB6 inh MLPCN: 106.0; NOD2 RIPK2 PPI: 26.0*; NOD2-RIPK2 conf: 2.0; BLA counter: -4.0

How did CCOC(=O)c1sc(NC(=O)CCCn2nc([N+](=O)[O-])c(Cl)c2C)c(C(=O)OCC)c1C do in these assays?
TLR4 MyD88 comp: 4.7; TLR9-MyD88 inh: -1.4; Myeloid diff 2: inconclusive; ABCB6 inh MLPCN: 91.0; NOD2 RIPK2 PPI: -20.8

Results for O=C(NCc1cccnc1)/C(=C\c1ccc(-c2cccc(Cl)c2)o1)S(=O)(=O)c1ccccc1 ?
TLR4 MyD88 comp: -3.0; TLR9-MyD88 inh: 13.0; Myeloid diff 2: inconclusive; ABCB6 inh MLPCN: 90.0; NOD2 RIPK2 PPI: 35.1*; NOD2-RIPK2 conf: 47.6*; BLA counter: 4.0

What do the screens show for `COc1ccc(-c2cc(C(=O)NC3CCCCC3)no2)cc1OC`?
TLR9-MyD88 inh: -20.1; Myeloid diff 2: inactive; ABCB6 inh MLPCN: 98.0; NOD2 RIPK2 PPI: 57.6*; NOD2-RIPK2 conf: 5.7; BLA counter: 1.6

Results for COCCn1c(=O)[nH]c2cc(C(=O)Nc3nnc(C)s3)ccc21 ?
TLR9-MyD88 inh: -7.6; Myeloid diff 2: inactive; ABCB6 inh MLPCN: 99.0; NOD2 RIPK2 PPI: 94.0*; NOD2-RIPK2 conf: -1.0; BLA counter: -18.1

What do the screens show for `CCOc1ccc(N2C(=O)CC(NC3CCN(C(=O)c4cccs4)CC3)C2=O)cc1` (centres undefined)?
TLR9-MyD88 inh: -2.7; Myeloid diff 2: inactive; ABCB6 inh MLPCN: 97.0; NOD2 RIPK2 PPI: -7.1

Results for O=C1NC[C@@H](CCCCN2CCN(CC3CCCCC3)C(=O)C2=O)N(CC2CCCCC2)C1=O ?
Myeloid diff 2: inactive; ABCB6 inh MLPCN: 99.0; NOD2 RIPK2 PPI: -1.2

How did N#CCC(=O)Nc1ccc(C(=O)NNC(=O)c2ccccc2-n2cccc2)cc1 do in these assays?
TLR9-MyD88 inh: -1.5; Myeloid diff 2: inactive; ABCB6 inh MLPCN: 98.0; NOD2 RIPK2 PPI: 4.0

How did CC(c1ccccc1)n1c(CCCO)nc2ccccc21 (centres undefined) do in these assays?
TLR9-MyD88 inh: -6.1; Myeloid diff 2: inactive; ABCB6 inh MLPCN: 99.0; NOD2 RIPK2 PPI: 23.9*; NOD2-RIPK2 conf: 2.5; BLA counter: -1.1
